In PubChem BioAssay AID2284186 (EPA ToxCast):
Active and inactive are the calls of the source. Rule for the calls: active = hit-call score of the fitted dose curve at least 0.9, where 1 is the maximum; inactive = score below 0.9.

Biological target: Glucocorticoid receptor (Homo sapiens) (UniProt P04150)
Assay: ERF_FR_NR_hGR: Eurofins (ERF) Nuclear Receptor (NR) Radioligand Binding LeadHunter Assay for human Glucocorticoid Receptor (GR) Agonism, conducted at France lab site
Description: ERF_FR_NR_hGR is a biochemical, single-readout assay that uses extracted gene-proteins in a cell-free assay. Measurements were taken 6 hour after chemical dosing in a 96-well plate. See GR Human Glucocorticoid NHR Binding (Agonist Radioligand) Assay, Cerep.ERF_FR_NR_hGR is an assay component calculated from the ERF_FR_NR_hGR assay. It is designed to measure radioligand binding using a type of binding reporter as detected by scintillation counting with radiometry technology.Data from the assay component ERF_FR_NR_hGR was analyzed at the assay endpoint, ERF_FR_NR_hGR, in the positive analysis fitting direction relative to DMSO as the negative control and baseline of activity. Using a type of binding reporter, gain-of-signal activity can be used to understand changes in binding as they relate to gene NR3C1. To generalize the intended target to other relatable targets, this assay endpoint is annotated to the nuclear receptor intended target family, where the subfamily is steroidal.
Human cells are incubated for 24 hours at 4C with [3H]dexamethasone ([…]) ligand and Dexamethazone as control inhibitor. Test Sample Requirements: Minimum for 1) Screen: 60 ul of 10 mM stock -OR- 1 mg (pre-weighed) for 10 uM final testing. 2) Dose Response: 90 ul of 10 mM stock -OR- 1 mg (pre-weighed) for a top concentration at 10 uM.

Sequence of Glucocorticoid receptor (Homo sapiens) (P04150 whole entry, looked up): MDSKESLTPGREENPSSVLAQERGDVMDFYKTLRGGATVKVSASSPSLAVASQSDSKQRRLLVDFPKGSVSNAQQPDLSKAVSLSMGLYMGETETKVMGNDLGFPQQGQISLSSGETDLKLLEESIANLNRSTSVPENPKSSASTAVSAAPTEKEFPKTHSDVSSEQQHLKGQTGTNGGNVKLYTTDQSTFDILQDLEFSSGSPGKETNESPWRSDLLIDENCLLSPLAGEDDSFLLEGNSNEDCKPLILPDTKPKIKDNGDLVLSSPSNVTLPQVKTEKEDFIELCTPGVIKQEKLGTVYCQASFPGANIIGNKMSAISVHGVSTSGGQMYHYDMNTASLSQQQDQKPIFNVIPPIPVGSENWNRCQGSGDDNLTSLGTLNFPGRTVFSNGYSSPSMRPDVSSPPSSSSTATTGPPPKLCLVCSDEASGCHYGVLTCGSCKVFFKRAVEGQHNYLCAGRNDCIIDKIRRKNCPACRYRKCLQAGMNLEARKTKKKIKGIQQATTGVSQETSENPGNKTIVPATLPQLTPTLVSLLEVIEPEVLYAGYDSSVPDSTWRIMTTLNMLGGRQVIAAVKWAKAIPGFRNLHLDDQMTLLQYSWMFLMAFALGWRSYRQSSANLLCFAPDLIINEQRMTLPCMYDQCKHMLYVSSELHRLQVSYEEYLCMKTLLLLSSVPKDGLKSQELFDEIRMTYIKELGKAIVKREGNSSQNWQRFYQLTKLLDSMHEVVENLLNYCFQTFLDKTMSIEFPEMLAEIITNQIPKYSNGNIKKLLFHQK

Row | Compound | AC50
1 | O=C(/C=C/c1ccc(O)cc1)CC(=O)/C=C/c1ccc(O)cc1 | 969 nM (active)
